Laboratory results taken from the supplement of paper PMC10849652.
Of roughly 8,800 targets only a part is listed; those with a hit were picked by preference. About 0.5% of all pairs of compound and target were hits. Unmarked numbers belong to inactive results.

Legend:
Test in all cases: log2 fold change, soluble protein after heating vs DMSO (PISA); higher = thermal stabilisation; K562 lysate, 10 uM; active = over 0.2 and 3.5 SD of the protein, either way, in both replicates (recomputed)
erlotinib = compound: C#Cc1cccc(Nc2ncnc3cc(OCCOC)c(OCCOC)cc23)c1 [erlotinib]
Procedure, shortened: (§1)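 Log-two fold change in thermal stability relative to solvent controls is reported from duplicates. For each sample, crude K562 extract from dounce-homogenised pellets in PBS pH 7.4 with 1 mM MgCl2, at 1 mg/mL protein, was treated with 10 μM compound for 30 min. Aliquots heated for 3 min across 48°C-58°C were pooled, brought to 0.5% NP-40 at 4°C and cleared at 21,000xg for 90 min. The supernatant was quantified by TMTpro 16plex LC-MS/MS with channel sums equalised.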

[1] = compound: C/C(=N\NC(=O)C1=CC(=CC=C1)S(=O)(=O)N2CCOCC2)/C3=C(C=CC(=C3)Cl)O
Procedure, shortened: as §1

[2] = compound: C1=CC(=CC=C1C2=NC3=C(N2)C=C(C=C3)C(=O)N)OC4=CC=C(C=C4)Cl
Procedure, shortened: as §1

[3] = compound: C1=CC2=C(C=CC(=C2)/C=C\3/C(=O)NC(=NCC4=CC=CS4)S3)N=C1
Procedure, shortened: as §1

[4] = compound: C1=CC2=NC=CN=C2C=C1/C=C/3\C(=O)NC(=O)S3
Procedure, shortened: as §1

[5] = compound: C1=CC=C(C=C1)C2=NC(=C(N2)C3=CC=NC=C3)C4=CC(=C(C=C4)Cl)O
Procedure, shortened: as §1

[6] = compound: C1=CC=C2C(=C1)C3=NNC4=CC=CC(=C43)C2=O
Procedure, shortened: as §1

[7] = compound: C1CCN(C1)C(=O)NC2=CC=CC(=C2)NC3=NC=C(C(=N3)NCCC4=CN=CN4)Br
Procedure, shortened: as §1

[8] = compound: C1CN(CCC1(CC2=CC=C(C=C2)Cl)N)C3=NC=NC4=C3C=CN4
Procedure, shortened: as §1

IRAK-1-4 Inhibitor I = compound: C1COCCN1CCN2C3=CC=CC=C3N=C2NC(=O)C4=CC(=CC=C4)[N+](=O)[O-] [IRAK-1-4 Inhibitor I]
Procedure, shortened: as §1

ibrutinib = compound: C=CC(=O)N1CCC[C@@H](n2nc(-c3ccc(Oc4ccccc4)cc3)c3c(N)ncnc32)C1 [ibrutinib]
Procedure, shortened: as §1

[9] = compound: CC(=O)c1cnc2ccc(-c3cc(Cl)c(O)c(Cl)c3)nc2c1N[C@H]1CC[C@H](CN(C)C)CC1
Procedure, shortened: as §1

ralimetinib = compound: CC(C)(C)Cn1c(N)nc2ccc(-c3[nH]c(C(C)(C)C)nc3-c3ccc(F)cc3)nc21 [ralimetinib]
Procedure, shortened: as §1

[10] = compound: CC(C)(O)CC(=O)NCCn1ccc2ncnc(Nc3ccc(Oc4cccc(C(F)(F)F)c4)c(Cl)c3)c21
Procedure, shortened: as §1

[11] = compound: CC(C)C1=C2N=C(C=C(N2N=C1)NCC3=CC=CC=C3)NCCCCCCN
Procedure, shortened: as §1

[12] = compound: CC1=C(C(CC(=O)N1)C2=CC=C(C=C2)C(F)(F)F)C(=O)NC3=C(C=C4C(=C3)C=NN4)F
Procedure, shortened: as §1

[13] = compound: CC1=C(C2=C(C=C1)C(=O)C3=CC=CC=C3N2CCCN)C
Procedure, shortened: as §1

[14] = compound: CC1=C(C=C(C=C1)NC(=O)C2=CC(=CC=C2)C(C)(C)C#N)NC3=CC4=C(C=C3)N=CN(C4=O)C
Procedure, shortened: as §1

[15] = compound: CC1=C(C=C(C=C1)NC(=O)C2=CC(=CC=C2)N(C)C)NC(=O)C3=CC=C(C=C3)O
Procedure, shortened: as §1

[16] = compound: CC1=CC=C(C=C1)SC2=C3C=C(SC3=CN=C2)C(=O)N
Procedure, shortened: as §1

DCP1A (UniProt Q9NPI6)
UniProt Q9NPI6, sequence (Q9NPI6 whole entry, looked up): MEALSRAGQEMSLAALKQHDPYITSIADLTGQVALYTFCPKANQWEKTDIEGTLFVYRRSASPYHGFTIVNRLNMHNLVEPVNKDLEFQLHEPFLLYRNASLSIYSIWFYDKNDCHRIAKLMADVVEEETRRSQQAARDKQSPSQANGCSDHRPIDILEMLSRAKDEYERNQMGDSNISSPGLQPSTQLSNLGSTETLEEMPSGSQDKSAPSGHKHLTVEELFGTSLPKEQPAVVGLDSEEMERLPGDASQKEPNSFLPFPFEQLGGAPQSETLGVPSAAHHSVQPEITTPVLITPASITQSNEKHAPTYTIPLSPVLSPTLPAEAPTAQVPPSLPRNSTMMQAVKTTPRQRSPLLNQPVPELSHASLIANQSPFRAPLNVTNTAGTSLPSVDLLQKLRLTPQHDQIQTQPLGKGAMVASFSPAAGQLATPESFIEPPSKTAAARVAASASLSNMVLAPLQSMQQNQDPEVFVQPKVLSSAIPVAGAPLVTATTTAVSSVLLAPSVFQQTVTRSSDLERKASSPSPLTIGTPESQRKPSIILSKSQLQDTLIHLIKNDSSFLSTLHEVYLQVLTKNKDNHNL
log2 fold change (erlotinib): 0.038 | log2 fold change [1]: 0.025 | log2 fold change [2]: 0.03 | log2 fold change [3]: 0.004 | log2 fold change [4]: -0.03 | log2 fold change [5]: 0.014 | log2 fold change [6]: -0.033 | log2 fold change [7]: 0.013 | log2 fold change [8]: 0.012 | log2 fold change (IRAK-1-4 Inhibitor I): -0.045 | log2 fold change (ibrutinib): 0 | log2 fold change [9]: -0.016 | log2 fold change (ralimetinib): 0.004 | log2 fold change [10]: -0.042 | log2 fold change [11]: 0.025 | log2 fold change [12]: 0.013 | log2 fold change [13]: -0.02 | log2 fold change [14]: 0.046 | log2 fold change [15]: 0.011 | log2 fold change [16]: 0

DNAAF5 (UniProt Q86Y56)
UniProt Q86Y56, sequence (Q86Y56 whole entry, looked up): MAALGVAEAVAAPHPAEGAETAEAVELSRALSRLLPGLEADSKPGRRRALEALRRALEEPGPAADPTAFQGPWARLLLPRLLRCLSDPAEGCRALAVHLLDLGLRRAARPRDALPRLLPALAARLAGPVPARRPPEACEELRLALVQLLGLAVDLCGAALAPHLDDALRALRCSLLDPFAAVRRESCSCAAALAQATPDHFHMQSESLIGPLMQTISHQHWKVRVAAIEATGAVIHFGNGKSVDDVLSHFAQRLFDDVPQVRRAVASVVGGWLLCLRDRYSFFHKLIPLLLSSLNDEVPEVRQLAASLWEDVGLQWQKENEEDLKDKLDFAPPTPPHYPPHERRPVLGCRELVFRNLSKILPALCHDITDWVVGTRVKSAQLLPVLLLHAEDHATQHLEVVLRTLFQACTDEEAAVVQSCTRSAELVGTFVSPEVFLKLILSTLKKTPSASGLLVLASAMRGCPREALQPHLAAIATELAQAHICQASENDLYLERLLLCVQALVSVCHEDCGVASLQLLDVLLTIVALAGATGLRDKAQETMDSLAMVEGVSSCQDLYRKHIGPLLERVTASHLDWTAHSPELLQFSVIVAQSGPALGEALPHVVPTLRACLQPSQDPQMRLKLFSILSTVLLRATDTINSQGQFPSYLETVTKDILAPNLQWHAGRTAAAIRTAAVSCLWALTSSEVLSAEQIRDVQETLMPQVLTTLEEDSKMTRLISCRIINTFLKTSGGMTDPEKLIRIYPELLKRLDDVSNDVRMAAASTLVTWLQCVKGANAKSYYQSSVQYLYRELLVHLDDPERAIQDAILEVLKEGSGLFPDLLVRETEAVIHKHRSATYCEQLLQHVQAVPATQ
log2 fold change (erlotinib): -0.008 | log2 fold change [1]: 0.041 | log2 fold change [2]: -0.062 | log2 fold change [3]: -0.057 | log2 fold change [4]: 0.021 | log2 fold change [5]: -0.016 | log2 fold change [6]: -0.08 | log2 fold change [7]: -0.003 | log2 fold change [8]: 0.007 | log2 fold change (IRAK-1-4 Inhibitor I): -0.039 | log2 fold change (ibrutinib): -0.043 | log2 fold change [9]: 0.032 | log2 fold change (ralimetinib): 0.074 | log2 fold change [10]: -0.049 | log2 fold change [11]: -0.043 | log2 fold change [12]: -0.002 | log2 fold change [13]: -0.005 | log2 fold change [14]: -0.035 | log2 fold change [15]: 0.047 | log2 fold change [16]: 0.061

DNAJC5 (UniProt Q9H3Z4)
UniProt Q9H3Z4, sequence (Q9H3Z4 whole entry, looked up): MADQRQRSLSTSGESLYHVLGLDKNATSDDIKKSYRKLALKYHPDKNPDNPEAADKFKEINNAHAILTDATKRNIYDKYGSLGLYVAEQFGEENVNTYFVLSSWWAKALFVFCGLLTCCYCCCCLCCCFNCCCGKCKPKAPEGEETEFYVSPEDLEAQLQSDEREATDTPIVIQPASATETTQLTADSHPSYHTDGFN
log2 fold change (erlotinib): -0.003 | log2 fold change [1]: 0.037 | log2 fold change [2]: -0.018 | log2 fold change [3]: -0.021 | log2 fold change [4]: 0.053 | log2 fold change [5]: 0.033 | log2 fold change [6]: 0 | log2 fold change [7]: 0.049 | log2 fold change [8]: -0.005 | log2 fold change (IRAK-1-4 Inhibitor I): -0.012 | log2 fold change (ibrutinib): -0.029 | log2 fold change [9]: -0.072 | log2 fold change (ralimetinib): -0.013 | log2 fold change [10]: -0.043 | log2 fold change [11]: -0.044 | log2 fold change [12]: 0.06 | log2 fold change [13]: -0.008 | log2 fold change [14]: 0.048 | log2 fold change [15]: -0.036 | log2 fold change [16]: -0.116

DCP2 (UniProt Q8IU60)
log2 fold change (erlotinib): 0.005 | log2 fold change [1]: 0.039 | log2 fold change [2]: -0.029 | log2 fold change [3]: -0.064 | log2 fold change [4]: -0.037 | log2 fold change [5]: -0.007 | log2 fold change [6]: 0.001 | log2 fold change [7]: 0.025 | log2 fold change [8]: -0.014 | log2 fold change (IRAK-1-4 Inhibitor I): -0.017 | log2 fold change (ibrutinib): -0.005 | log2 fold change [9]: -0.005 | log2 fold change (ralimetinib): 0.067 | log2 fold change [10]: 0.003 | log2 fold change [11]: 0.006 | log2 fold change [12]: 0.021 | log2 fold change [13]: 0.034 | log2 fold change [14]: -0.043 | log2 fold change [15]: 0.081 | log2 fold change [16]: -0.002

CSK (UniProt P41240)
UniProt P41240, sequence (P41240 whole entry, looked up): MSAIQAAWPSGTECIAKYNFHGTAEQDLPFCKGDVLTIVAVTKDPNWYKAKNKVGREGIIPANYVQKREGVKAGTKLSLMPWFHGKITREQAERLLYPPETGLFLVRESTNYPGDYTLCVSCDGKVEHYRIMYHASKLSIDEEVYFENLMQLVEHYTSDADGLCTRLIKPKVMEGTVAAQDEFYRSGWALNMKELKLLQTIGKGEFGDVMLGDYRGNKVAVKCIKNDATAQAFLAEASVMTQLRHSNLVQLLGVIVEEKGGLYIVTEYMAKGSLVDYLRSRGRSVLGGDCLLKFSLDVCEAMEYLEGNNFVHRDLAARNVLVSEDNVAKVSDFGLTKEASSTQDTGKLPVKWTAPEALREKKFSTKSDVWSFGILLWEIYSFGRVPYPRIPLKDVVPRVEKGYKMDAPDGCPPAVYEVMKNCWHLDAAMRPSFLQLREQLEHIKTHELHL
log2 fold change (erlotinib): 0.045 | log2 fold change [1]: -0.025 | log2 fold change [2]: -0.004 | log2 fold change [3]: -0.028 | log2 fold change [4]: -0.035 | log2 fold change [5]: 0.031 | log2 fold change [6]: 0.106 | log2 fold change [7]: 0.107 | log2 fold change [8]: 0.033 | log2 fold change (IRAK-1-4 Inhibitor I): 0.053 | log2 fold change (ibrutinib): 0.891 (active) | log2 fold change [9]: 0.242 | log2 fold change (ralimetinib): 0 | log2 fold change [10]: 0.181 | log2 fold change [11]: 0 | log2 fold change [12]: -0.086 | log2 fold change [13]: -0.04 | log2 fold change [14]: 0.626 (active) | log2 fold change [15]: -0.015 | log2 fold change [16]: -0.054

CMTM3 (UniProt Q96MX0)
UniProt Q96MX0, sequence (Q96MX0 whole entry, looked up): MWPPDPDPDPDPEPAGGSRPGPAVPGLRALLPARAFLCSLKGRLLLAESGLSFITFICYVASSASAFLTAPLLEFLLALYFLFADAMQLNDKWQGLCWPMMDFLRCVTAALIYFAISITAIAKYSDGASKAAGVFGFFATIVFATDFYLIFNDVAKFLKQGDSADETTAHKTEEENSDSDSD
log2 fold change (erlotinib): 0.002 | log2 fold change [1]: -0.112 | log2 fold change [2]: 0.053 | log2 fold change [3]: -0.084 | log2 fold change [4]: -0.009 | log2 fold change [5]: -0.011 | log2 fold change [6]: -0.019 | log2 fold change [7]: -0.083 | log2 fold change [8]: -0.089 | log2 fold change (IRAK-1-4 Inhibitor I): -0.012 | log2 fold change (ibrutinib): -0.036 | log2 fold change [9]: 0.036 | log2 fold change (ralimetinib): 0.093 | log2 fold change [10]: 0.104 | log2 fold change [11]: -0.022 | log2 fold change [12]: 0.052 | log2 fold change [13]: -0.06 | log2 fold change [14]: 0.06 | log2 fold change [15]: -0.039 | log2 fold change [16]: -0.016

DHRS11 (UniProt Q6UWP2)
UniProt Q6UWP2, sequence (Q6UWP2 whole entry, looked up): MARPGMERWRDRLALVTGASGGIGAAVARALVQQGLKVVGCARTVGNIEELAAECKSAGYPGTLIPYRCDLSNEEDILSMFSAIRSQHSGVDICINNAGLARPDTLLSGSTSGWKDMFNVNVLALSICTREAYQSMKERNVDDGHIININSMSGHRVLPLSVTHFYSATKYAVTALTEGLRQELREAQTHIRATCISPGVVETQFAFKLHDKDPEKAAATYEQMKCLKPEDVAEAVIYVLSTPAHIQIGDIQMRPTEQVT
log2 fold change (erlotinib): 0.054 | log2 fold change [1]: -0.017 | log2 fold change [2]: -0.004 | log2 fold change [3]: 0.017 | log2 fold change [4]: -0.006 | log2 fold change [5]: -0.015 | log2 fold change [6]: -0.008 | log2 fold change [7]: -0.041 | log2 fold change [8]: 0.042 | log2 fold change (IRAK-1-4 Inhibitor I): -0.02 | log2 fold change (ibrutinib): 0.028 | log2 fold change [9]: -0.008 | log2 fold change (ralimetinib): 0.028 | log2 fold change [10]: -0.014 | log2 fold change [11]: 0.048 | log2 fold change [12]: -0.005 | log2 fold change [13]: -0.029 | log2 fold change [14]: 0.007 | log2 fold change [15]: 0.015 | log2 fold change [16]: 0.03

CTPS1 (UniProt P17812)
UniProt P17812, sequence (P17812 whole entry, looked up): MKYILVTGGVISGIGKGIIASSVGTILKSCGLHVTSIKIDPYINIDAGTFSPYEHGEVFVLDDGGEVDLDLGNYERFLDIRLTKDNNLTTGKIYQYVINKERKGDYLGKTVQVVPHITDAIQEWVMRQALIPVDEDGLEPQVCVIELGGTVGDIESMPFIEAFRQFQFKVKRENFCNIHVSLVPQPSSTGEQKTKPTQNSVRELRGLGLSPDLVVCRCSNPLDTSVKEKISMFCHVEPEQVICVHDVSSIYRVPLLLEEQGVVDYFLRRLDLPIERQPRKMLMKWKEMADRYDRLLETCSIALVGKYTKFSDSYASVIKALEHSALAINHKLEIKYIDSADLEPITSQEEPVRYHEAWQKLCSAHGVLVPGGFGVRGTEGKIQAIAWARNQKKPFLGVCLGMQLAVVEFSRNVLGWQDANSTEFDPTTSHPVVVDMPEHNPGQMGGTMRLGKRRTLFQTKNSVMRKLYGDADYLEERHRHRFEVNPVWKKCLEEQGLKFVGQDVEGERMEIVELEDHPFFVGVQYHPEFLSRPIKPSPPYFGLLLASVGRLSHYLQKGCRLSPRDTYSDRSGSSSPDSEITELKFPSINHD
log2 fold change (erlotinib): -0.002 | log2 fold change [1]: 0.011 | log2 fold change [2]: -0.027 | log2 fold change [3]: -0.009 | log2 fold change [4]: 0.005 | log2 fold change [5]: -0.013 | log2 fold change [6]: -0.011 | log2 fold change [7]: -0.007 | log2 fold change [8]: -0.007 | log2 fold change (IRAK-1-4 Inhibitor I): -0.001 | log2 fold change (ibrutinib): -0.045 | log2 fold change [9]: 0.01 | log2 fold change (ralimetinib): -0.017 | log2 fold change [10]: -0.015 | log2 fold change [11]: -0.022 | log2 fold change [12]: -0.012 | log2 fold change [13]: 0.024 | log2 fold change [14]: 0.004 | log2 fold change [15]: 0.017 | log2 fold change [16]: 0.02
